Assay [1] is described as follows: BSK_4H_Eotaxin3: BioMAP Diversity Plus: 4H Assay for Eotaxin 3 Biomarker Activity (AID 2283000; active = hit-call score of the fitted dose curve at least 0.9, where 1 is the maximum; inactive = score below 0.9;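 as to outcome: CCL26 protein level quantified by ELISA in parallel with SRB cytotoxicity check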). The following applies: primary human endothelial cells (HUVEC); actives raise or lower the signal. A digest of the protocol:
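HUVEC, 24 h post-dose, ELISA for Eotaxin-3/CCL26. Gain or loss of signal fitted bidirectionally vs DMSO baseline.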

Assay [2] concerns the target human Peroxisome Proliferator-activated Receptor delta (PPARd), PPARD (gene 5467) (UniProt Q03181). The assay is described as follows: ATG_PPARd_TRANS: Attagene TRANS-FACTORIAL HepG2 Assay for human Peroxisome Proliferator-activated Receptor delta (PPARd) (AID 2283002). Summed up:
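Transient HepG2 transfection (multiple GAL4-UAS RTUs, chimeric receptor-Gal4); 24 h dosing; total RNA → oligo(dT) RT → PCR → 6-FAM primer extension → HpaI cut → CE. Positive direction vs DMSO.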

Read-out in assay [3]: Intercellular Adhesion Molecule 1 (ICAM1), ICAM1 (gene 3383)
The assay can be described thus: BSK_3C_ICAM1: BioMAP Diversity Plus: 3C Assay for Intercellular Adhesion Molecule 1 (ICAM1) Biomarker Activity (AID 2283003; active = hit-call score of the fitted dose curve at least 0.9, where 1 is the maximum; inactive = score below 0.9). The following applies: primary human endothelial cells (HUVEC); actives raise or lower the signal. A digest of the protocol: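 Chemicals are dosed onto primary human umbilical vein endothelium (3C system). After 24 h, ICAM-1 is measured by ELISA, and responses are fitted bidirectionally relative to DMSO.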

In assay [4] the target is human Retinoic Acid Receptor beta (RARb), RARB (gene 5915) (UniProt P10826). The assay can be described thus: ATG_RARb_TRANS: Attagene TRANS-FACTORIAL HepG2 Assay for human Retinoic Acid Receptor beta (AID 2283004). A digest of the protocol:
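HepG2 cells transiently transfected with multiplexed GAL4-UAS reporter units expressing chimeric NR–Gal4 fusions; 24 h compound exposure. Reporter mRNA quantified by RT-PCR, 6-FAM labelling, HpaI digestion and capillary electrophoresis; gain-of-signal fitted against DMSO baseline.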

Assay [5] deals with Retinoic acid receptor alpha (Homo sapiens) (UniProt P10276). The assay can be described thus: ATG_RARa_TRANS: Attagene TRANS-FACTORIAL HepG2 Assay for human Retinoic Acid Receptor alpha (RARa) (AID 2283005). Summed up: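 Reporter transcripts, measured by RT-PCR with fluorescent labeling and capillary electrophoresis after 24 h dosing, reflect activity of an exogenous human RARa–GAL4 fusion in transiently transfected HepG2. Fitted for increase relative to DMSO.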

A short description of assay [6]: BSK_3C_Proliferation: Cell Proliferation Assessment in the BioMAP Diversity Plus: 3C Assay (AID 2283006; active = hit-call score of the fitted dose curve at least 0.9, where 1 is the maximum; inactive = score below 0.9;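 as to AC50: potency may reflect either rise or fall in cell number versus DMSO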). The following applies: primary human endothelial cells (HUVEC). Summed up: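 Cells (human umbilical vein endothelial, sub-confluent) receive test chemical; after 48 h they are fixed in 10% trichloroacetic acid, stained with 0.1% SRB and read at 560 nm. Activity is referenced to DMSO, fitting increases and decreases.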

Assay [7] deals with Peroxisome proliferator-activated receptor gamma (Homo sapiens) (UniProt P37231). The assay is described as follows: ATG_PPARg_TRANS: Attagene TRANS-FACTORIAL HepG2 Assay for human Peroxisome Proliferator-activated Receptor-gamma (PPARg) (AID 2283007). Summed up: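 Multiplexed reporter transcription units in HepG2, 24 h dosing, reporter transcripts quantified by fluorescent RT-PCR and capillary electrophoresis. Increase over DMSO scored.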

Assay [8] deals with Nuclear receptor subfamily 1 group I member 2 (Homo sapiens) (UniProt O75469). The assay is described as follows: ATG_PXR_TRANS: Attagene TRANS-FACTORIAL HepG2 Assay for human Pregnane X Receptor (PXR) (AID 2283008). A digest of the protocol: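 Trans-factorial format: exogenous NR-Gal4 fusion activity, not endogenous factor, in transfected human HepG2 liver cells. After 24 h dosing, RNA isolated, reverse-transcribed, amplified and resolved by capillary electrophoresis; induction scored versus DMSO.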

Assay [9] has as its target human Retinoic Acid Receptor gamma (RARg), RARG (gene 5916) (UniProt P13631). The assay is described as follows: ATG_RARg_TRANS: Attagene TRANS-FACTORIAL HepG2 Assay for human Retinoic Acid Receptor gamma (RARg) (AID 2283009). A digest of the protocol: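 TRANS format measured activity of exogenous NR-GAL4 fusion (RARg) in transfected HepG2 liver cells after 24 h dosing. Induced reporter RNA was detected by RT-PCR/capillary electrophoresis fluorescence, analysed in the positive direction against DMSO.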

In assay [10] the target is human Peroxisome Proliferator-activated Receptor alpha (PPARa), PPARA (gene 5465) (UniProt Q07869). The assay can be described thus: ATG_PPARa_TRANS: Attagene TRANS-FACTORIAL HepG2 Assay for human Peroxisome Proliferator-activated Receptor alpha (PPARa) (AID 2283001).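 As to AC50: potency for gain of reporter signal over DMSO so agonist or activator.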 Summed up:
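Reporter transcripts quantified by RT-PCR plus capillary electrophoresis after 24 h treatment, fitted upward relative to DMSO. Cells: human HepG2 transiently carrying multiple GAL4-UAS reporter units driven by NR-Gal4 chimeras.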

Each structure is given as a SMILES string. Several values for one entry are separate records, joined by “and”; a condition that tells them apart may be missing. Identical values can stand only once. Inconclusive results are not listed. Activity calls are given as the source filed them. The calls were made as follows, unless noted: active = hit-call score of the fitted dose curve at least 0.9, where 1 is the maximum; inconclusive = response in the unintended direction; inactive = score below 0.9.

Sequence of human Retinoic Acid Receptor beta (RARb), RARB (gene 5915) (P10826 whole entry, looked up, the tested form may be a part): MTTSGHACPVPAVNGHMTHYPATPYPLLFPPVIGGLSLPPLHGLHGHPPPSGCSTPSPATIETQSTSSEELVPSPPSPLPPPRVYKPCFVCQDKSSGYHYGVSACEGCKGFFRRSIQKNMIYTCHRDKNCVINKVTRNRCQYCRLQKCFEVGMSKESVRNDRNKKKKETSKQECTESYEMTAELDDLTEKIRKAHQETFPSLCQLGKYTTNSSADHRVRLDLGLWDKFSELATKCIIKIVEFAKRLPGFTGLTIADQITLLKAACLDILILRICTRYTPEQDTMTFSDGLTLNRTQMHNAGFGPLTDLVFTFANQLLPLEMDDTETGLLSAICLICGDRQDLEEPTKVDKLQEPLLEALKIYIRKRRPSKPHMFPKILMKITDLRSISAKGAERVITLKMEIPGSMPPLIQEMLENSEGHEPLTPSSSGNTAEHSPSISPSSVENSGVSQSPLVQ
Sequence of human Retinoic Acid Receptor gamma (RARg), RARG (gene 5916) (P13631 whole entry, looked up, the tested form may be a part): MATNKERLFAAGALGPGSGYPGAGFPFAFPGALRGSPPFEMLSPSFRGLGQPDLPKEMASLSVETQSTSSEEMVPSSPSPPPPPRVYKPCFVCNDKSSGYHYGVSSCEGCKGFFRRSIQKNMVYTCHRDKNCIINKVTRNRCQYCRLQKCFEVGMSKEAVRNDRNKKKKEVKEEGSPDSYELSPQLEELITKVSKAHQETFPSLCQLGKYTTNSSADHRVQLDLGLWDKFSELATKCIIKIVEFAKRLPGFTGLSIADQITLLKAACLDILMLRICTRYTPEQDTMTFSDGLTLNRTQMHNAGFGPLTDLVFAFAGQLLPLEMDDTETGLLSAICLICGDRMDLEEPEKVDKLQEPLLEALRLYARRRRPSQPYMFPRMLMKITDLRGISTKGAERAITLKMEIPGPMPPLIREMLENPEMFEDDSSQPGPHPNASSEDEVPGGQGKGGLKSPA
Sequence of human Peroxisome Proliferator-activated Receptor delta (PPARd), PPARD (gene 5467) (Q03181 whole entry, looked up, the tested form may be a part): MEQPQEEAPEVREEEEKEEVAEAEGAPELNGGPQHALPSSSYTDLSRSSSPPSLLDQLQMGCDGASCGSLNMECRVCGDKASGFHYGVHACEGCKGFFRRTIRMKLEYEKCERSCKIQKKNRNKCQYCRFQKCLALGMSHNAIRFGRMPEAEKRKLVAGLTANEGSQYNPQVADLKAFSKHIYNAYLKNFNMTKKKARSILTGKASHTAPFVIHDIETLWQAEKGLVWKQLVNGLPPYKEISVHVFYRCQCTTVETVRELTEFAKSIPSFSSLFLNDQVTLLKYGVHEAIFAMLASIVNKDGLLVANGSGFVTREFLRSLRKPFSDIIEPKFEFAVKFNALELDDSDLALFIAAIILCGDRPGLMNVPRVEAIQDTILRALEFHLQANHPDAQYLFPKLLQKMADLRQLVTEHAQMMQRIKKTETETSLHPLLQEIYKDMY
Sequence of human Peroxisome Proliferator-activated Receptor alpha (PPARa), PPARA (gene 5465) (Q07869 whole entry, looked up, the tested form may be a part): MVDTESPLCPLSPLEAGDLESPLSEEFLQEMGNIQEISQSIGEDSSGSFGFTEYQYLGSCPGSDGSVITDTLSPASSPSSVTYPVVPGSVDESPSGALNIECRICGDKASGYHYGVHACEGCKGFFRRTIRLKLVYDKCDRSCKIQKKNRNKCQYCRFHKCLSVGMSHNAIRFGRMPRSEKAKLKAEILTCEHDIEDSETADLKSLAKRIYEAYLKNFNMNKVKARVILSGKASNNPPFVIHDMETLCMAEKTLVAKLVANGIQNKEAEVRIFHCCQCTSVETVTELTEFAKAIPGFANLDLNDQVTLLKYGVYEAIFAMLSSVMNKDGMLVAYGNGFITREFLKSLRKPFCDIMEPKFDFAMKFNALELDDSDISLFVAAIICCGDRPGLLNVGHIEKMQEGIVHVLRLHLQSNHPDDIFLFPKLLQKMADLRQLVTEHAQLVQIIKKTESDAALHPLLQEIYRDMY
Sequence of Peroxisome proliferator-activated receptor gamma (Homo sapiens) (P37231 whole entry, looked up): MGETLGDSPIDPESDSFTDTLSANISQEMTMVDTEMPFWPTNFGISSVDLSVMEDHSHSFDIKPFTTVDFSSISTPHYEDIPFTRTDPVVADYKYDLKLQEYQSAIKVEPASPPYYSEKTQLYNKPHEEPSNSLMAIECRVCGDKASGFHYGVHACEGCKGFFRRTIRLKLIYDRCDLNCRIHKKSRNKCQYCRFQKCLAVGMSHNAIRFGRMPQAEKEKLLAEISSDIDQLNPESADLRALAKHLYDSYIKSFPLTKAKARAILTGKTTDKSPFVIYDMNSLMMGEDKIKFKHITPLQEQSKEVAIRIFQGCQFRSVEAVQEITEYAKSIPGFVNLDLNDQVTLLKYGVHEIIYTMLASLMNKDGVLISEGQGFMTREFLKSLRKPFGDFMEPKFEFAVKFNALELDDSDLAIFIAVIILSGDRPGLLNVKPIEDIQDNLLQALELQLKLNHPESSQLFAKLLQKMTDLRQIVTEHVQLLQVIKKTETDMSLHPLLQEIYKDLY
Sequence of Nuclear receptor subfamily 1 group I member 2 (Homo sapiens) (O75469 whole entry, looked up, the tested form may be a part): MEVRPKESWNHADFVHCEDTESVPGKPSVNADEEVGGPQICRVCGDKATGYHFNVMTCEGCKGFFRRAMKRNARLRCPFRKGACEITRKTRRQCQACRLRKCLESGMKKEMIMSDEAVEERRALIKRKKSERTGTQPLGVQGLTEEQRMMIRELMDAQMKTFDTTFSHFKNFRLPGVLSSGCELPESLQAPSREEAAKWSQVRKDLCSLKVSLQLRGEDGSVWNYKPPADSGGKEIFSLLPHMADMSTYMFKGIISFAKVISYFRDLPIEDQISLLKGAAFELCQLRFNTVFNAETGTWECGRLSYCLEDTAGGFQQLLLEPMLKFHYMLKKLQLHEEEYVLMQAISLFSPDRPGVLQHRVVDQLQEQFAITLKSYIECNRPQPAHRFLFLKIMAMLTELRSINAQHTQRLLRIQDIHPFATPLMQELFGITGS
Sequence of Retinoic acid receptor alpha (Homo sapiens) (P10276 whole entry, looked up, the tested form may be a part): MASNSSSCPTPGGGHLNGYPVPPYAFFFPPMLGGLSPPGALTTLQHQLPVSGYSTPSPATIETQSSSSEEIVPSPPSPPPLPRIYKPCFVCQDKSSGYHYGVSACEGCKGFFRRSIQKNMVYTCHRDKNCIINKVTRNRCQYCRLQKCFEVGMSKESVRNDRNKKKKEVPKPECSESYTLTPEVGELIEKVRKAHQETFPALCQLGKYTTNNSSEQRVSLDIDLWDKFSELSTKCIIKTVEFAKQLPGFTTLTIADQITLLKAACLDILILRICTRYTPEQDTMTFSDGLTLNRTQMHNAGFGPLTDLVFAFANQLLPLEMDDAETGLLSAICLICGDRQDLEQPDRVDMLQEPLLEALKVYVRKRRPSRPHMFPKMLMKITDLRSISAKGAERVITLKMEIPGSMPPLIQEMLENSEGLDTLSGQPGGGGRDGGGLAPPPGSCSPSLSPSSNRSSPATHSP

On to `CCNc1nc(NC(C)(C)C)nc(OC)n1`, for which the outcome in assay [1], in assay [2], in [3], in assay [4], in assay [5] and in assay [6] was inactive. Moreover, the molecule was classed as inactive in assay [7] and in assay [9]. Also, the AC50 in assay [8] was 3.89 µM (active).
`CCCCC(CC)COC(=O)/C=C/c1ccc(OC)cc1` (stereo not drawn): the molecule was classed as inactive in [10], in [2], in assay [4], in assay [5], in assay [7] and in assay [8].
Turning to `COc1ccc(C(=O)c2ccccc2)c(O)c1`, the results for the half-maximal activity concentration (AC50) in assay [1] and in assay [7] were 20 µM (active) and 33.1 µM (active), respectively. For the same molecule, the result in [2], in assay [3] and in assay [6] was inactive.
On to `Cc1ccccc1CCO`, for which the molecule was classed as inactive in assay [10] and in assay [2].
On to `CCOC(=O)C1=NOC(c2ccccc2)(c2ccccc2)C1`, for which the result in assay [1], in assay [3] and in assay [8] was inactive. Moreover, the concentration at half-maximal activity (AC50) in assay [6] is 28.4 µM (active); in [7] it was 100 µM (active).
Take `C[N+](C)(C)CCCNS(=O)(=O)C(F)(F)C(F)(F)C(F)(F)C(F)(F)C(F)(F)C(F)(F)C(F)(F)C(F)(F)F`: the AC50 in assay [1] was 39 µM (active) and 45.1 µM (active); in [6], 43.4 µM (active) and 42.7 µM (active). In addition, the result in assay [10], in assay [3], in assay [7], in assay [8] and in assay [9] was inactive.
In the case of `O=C1CCCCCCCCCCCN1`, the result in assay [1], in [2], in assay [3], in assay [6] and in [9] was inactive. For the same molecule, the AC50 in [8] was 5.31 µM (active).
As to `C1CNCCN1`, the outcome in assay [1], in assay [3], in assay [6], in assay [8] and in assay [9] was inactive.
Turning to `Cc1ccc([N+](=O)[O-])cc1N`, the result in assay [1], in assay [10], in assay [3], in assay [6], in assay [7] and in [8] was inactive.
Consider `COc1ccc(C(=O)/C(Br)=C\C(=O)O)cc1`, for which the AC50 in assay [1] is 8.38 µM (active) and 20 µM (active); in assay [3], 32.2 µM (active) and 33.3 µM (active); in assay [6], 6.82 µM (active) and 20 µM (active); in assay [8], 6.78 µM (active). In addition, the outcome in assay [10] and in [9] was inactive.
`CC(=O)OCCc1ccccc1`: the outcome in [10], in [2] and in [4] was inactive.
Regarding `c1ccc2sc(SSN3CCOCC3)nc2c1`, the AC50 is 5.26 µM (active) in assay [1]; 20 µM (active) in assay [3]; 0.828 µM (active) in assay [6]; 23.2 µM (active) in assay [7]; 45.3 µM (active) in [8]. Further, the molecule was called inactive in assay [10].
In the case of `O=C(O)C1CCC(C(=O)O)CC1` (stereo not drawn), the call in assay [10] was inactive.
On to `CCCCC1C(=O)N(c2ccccc2)N(c2ccccc2)C1=O`, for which the result in assay [1], in assay [3], in assay [4], in [6] and in assay [9] was inactive. Further, the AC50 in assay [7] was 22.6 µM (active).
For the molecule `Cc1c(O)cccc1O`, the outcome in assay [1], in [3], in [6], in assay [7] and in assay [8] was inactive.
Regarding `CCOC(=O)[C@H](O)[C@@H](O)C(=O)OCC`, the call in assay [10], in assay [2], in assay [4], in assay [5] and in assay [7] was inactive. Also, the concentration at half-maximal activity (AC50) in assay [8] was 68.2 µM (active).
`CCCCCC[C@@H](O)C/C=C\CCCCCCCC(=O)OCC(O)CO` (stereo partly drawn): the AC50 in assay [10] was 15.3 µM (active); in assay [2], 27.7 µM (active); in assay [7], 57.8 µM (active). Further, the molecule was classed as inactive in assay [4], in assay [5], in assay [8] and in [9].
As to `O=C(O)CCC(=O)O`, the molecule was called inactive in assay [10].
Turning to `CC=C(C)C=CC=C(C)C`, the concentration at half-maximal activity (AC50) in assay [1] is 20 µM (active); in assay [6], 22.1 µM (active); in [7], 27.8 µM (active); in [8], 6.05 µM (active). Also, the result in assay [3] and in [9] was inactive.
Take `CCCCCCCO`: the result in [1], in assay [10], in [3], in [6], in [7] and in [8] was inactive. Also, in [9], the molecule was classed as inactive.
On to `Nc1ccc(C(=O)O)cc1`, for which the outcome in [1], in [3], in assay [4], in assay [5], in assay [6] and in assay [9] was inactive.
Take `CC(=O)OC1CCCCC1C(C)(C)C` (stereo not drawn): the result in assay [10], in assay [2], in assay [4], in assay [5], in assay [7] and in assay [8] was inactive. The call in [9] was inactive.
With `CCCCCCCCC(CO)CCCCCC` (stereo not drawn), in [1], the AC50 was 5.35 µM (active). Further, the outcome in assay [3], in assay [6], in assay [7], in assay [8] and in assay [9] was inactive.
Turning to `O=c1c(O)c(-c2ccc(O)cc2O)oc2cc(O)cc(O)c12`, the result in [10], in assay [2], in assay [4], in assay [5], in assay [7] and in assay [8] was inactive.
For `COC(OC)(C(=O)c1ccccc1)c1ccccc1`, the result in assay [1], in [2], in [3], in assay [6], in assay [7] and in assay [9] was inactive. In addition, the AC50 in assay [8] is 0.52 µM (active).
In the case of `Nc1nc(N)nc(-c2ccccc2)n1`, the outcome in assay [1], in assay [10], in [3], in assay [6], in assay [7] and in assay [8] was inactive.
Regarding `CC(C)COC(=O)CC(C(=O)OCC(C)C)S(=O)(=O)O` (stereo not drawn), the outcome in [10], in assay [2], in assay [4] and in [5] was inactive. For the same molecule, the figures for the AC50 in assay [7] and in assay [8] were 66.8 µM (active) and 36.2 µM (active), respectively.
For the molecule `CC1=CC=C(C(C)C)CC1`, the outcome in [1], in [3], in assay [6], in assay [7] and in [8] was inactive.
Regarding `O=C(Cl)c1c(Cl)c(Cl)c(C(=O)Cl)c(Cl)c1Cl`, the outcome in [1], in [10], in [3], in assay [6], in assay [7] and in assay [9] was inactive.
`CCOB(OCC)OCC`: the outcome in [10], in [2], in assay [4], in assay [5] and in [7] was inactive.
Consider `O=C(O)C(F)(F)C(F)(F)C(F)(F)C(F)(F)C(=O)O`, for which the outcome in assay [1], in assay [3], in assay [6], in assay [7], in [8] and in assay [9] was inactive.
With `CC(C)CCCCCOC(=O)CS`, the result in assay [1], in [10], in assay [3], in assay [6] and in [8] was inactive. In assay [7], the concentration at half-maximal activity (AC50) was 19.5 µM (active).
Regarding `O=C(O)c1ccc2c(c1)C(=O)OC2=O`, the call in assay [10] was inactive.
Turning to `CC(C)C(=O)OCCc1ccccc1`, the outcome in assay [1], in [2], in assay [3], in assay [4], in assay [6] and in [8] was inactive. In assay [9], the molecule was classed as inactive.
With `CCc1cccc(C)c1N(C(=O)CS(=O)(=O)O)C(C)COC` (stereo not drawn), the outcome in assay [1], in assay [2], in [3], in [5], in [6] and in [7] was inactive. Besides, the outcome in assay [9] was inactive.
On to `CCC(C)C(=O)OC` (stereo not drawn), for which the molecule was called inactive in assay [10], in assay [2], in assay [4], in assay [5], in [7] and in assay [8].
Consider `CCCC1CCCC(=O)O1` (stereo not drawn), for which the result in assay [10], in assay [2], in assay [4] and in assay [8] was inactive. For the same molecule, the half-maximal activity concentration (AC50) in assay [7] is 23.4 µM (active).
